An excerpt weighted towards active compounds, which were near 2% of everything screened.
CHO-K1 Ca antag – M1 antagonist counterscreen hit in parental CHO-K1 cells. actives 0.6% (n = 360,000). inhibition, % at 3 µM. AID 602250. ATP-induced calcium, Fluo-8 fluorescence;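 active means inhibition above a per-plate cutoff, the plate's mean sample inhibition plus 3 SD, cut at about 24% in these data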;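 further: 0% = DMSO plus EC80 ATP and 100% = DMSO alone without ATP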
CHO-K1 Ca PAM – M1 PAM counterscreen hit in parental CHO-K1 cells | ATP EC20, Fluo-8 calcium fluorescence; 0% at ATP EC20, 100% at ATP max | activation, % at 3 µM | actives 0.02% (n = 360,000) | AID 602247;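 active means activation above the run cutoff, the mean activation of all test compounds plus 3 SD, cut at about 40% in these data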;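 further: peak over basal fluorescence ratio in a 140 s read after ATP addition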
CHRM4 antagonist – CHRM4 antagonism in calcium assay. P08173. actives 0.73% (n = 360,000). CHO-hM4 cells, ACh EC80, Fluo-8 calcium fluorescence. inhibition, % at 3 µM;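 active means inhibition above its plate's cutoff, the mean inhibition of sample wells plus 3 SD, cut at about 27% in these data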;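 further: 0% = acetylcholine EC80 with DMSO and 100% = DMSO without agonist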
Target sequence (P08173 whole entry, looked up): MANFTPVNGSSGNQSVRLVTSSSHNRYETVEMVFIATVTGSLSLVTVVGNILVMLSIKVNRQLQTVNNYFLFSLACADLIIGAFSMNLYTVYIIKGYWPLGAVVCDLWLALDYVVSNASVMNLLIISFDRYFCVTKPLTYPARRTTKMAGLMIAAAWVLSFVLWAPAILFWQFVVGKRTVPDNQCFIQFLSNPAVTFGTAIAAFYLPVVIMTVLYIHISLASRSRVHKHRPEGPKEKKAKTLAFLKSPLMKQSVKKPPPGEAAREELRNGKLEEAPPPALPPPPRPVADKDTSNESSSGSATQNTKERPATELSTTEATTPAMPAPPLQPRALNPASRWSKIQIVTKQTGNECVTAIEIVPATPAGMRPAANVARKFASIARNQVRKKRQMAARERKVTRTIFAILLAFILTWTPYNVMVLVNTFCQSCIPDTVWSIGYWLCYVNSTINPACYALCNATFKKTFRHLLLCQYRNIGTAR
CHRM4 agonist – agonists of human muscarinic M4 receptor (CHRM4). P08173. activation, % at 3 µM. CHO-K1 hM4/Gqi5, Fluo-8 calcium fluorescence; vehicle 0%, full acetylcholine response 100%. AID 624127. actives 0.14% (n = 360,000);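 active means activation above the run mean over all test wells plus 3 SD, cut at about 32% in these data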;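 further: peak over basal fluorescence ratio per well then scaled between controls; 0% = DMSO wells and 100% = acetylcholine at EC100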
M1 ag parental – M1 agonist counterscreen hit in parental CHO-K1 cells; AID 602248; Fluo-8 calcium fluorescence; scaled to maximal ATP response, vehicle zero; actives 0.48% (n = 360,000); activation, % at 3 µM; in the data active means activation above about 15%;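 further: untransfected CHO-K1 host cells lacking M1 receptor as counterscreen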
M4 PAM – potentiates acetylcholine response at human M4 receptor | P08173 | CHO-K1 hM4/Gqi5, Fluo-8 calcium fluorescence, ACh EC20; 0% = ACh EC20, 100% = maximal ACh | AID 624126 | actives 0.4% (n = 360,000) | activation, % at 3 µM;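 active means activation above its plate's cutoff, the mean activation of sample wells plus 3 SD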
* hit, by the source's call.

SMILES	CHO-K1 Ca antag	CHO-K1 Ca PAM	CHRM4 antagonist	CHRM4 agonist	M1 ag parental	M4 PAM
O=C(c1cc(Cl)cc(Cl)c1)N1CCC2CC1c1cc(N3CCCCC3)ccc12 (stereo not drawn)	2	8	27*	-2	0	-12
COc1cc2cc(C(c3nnnn3C3CCCCC3)N(C)C3CCCCC3)c(=O)[nH]c2cc1OC (stereo not drawn)	-21	16	30*	-2	1	-12
CCOC(=O)C1CCC(=O)C1 (stereo not drawn)	-9	10	-3	0	1	1
CC(C)C(C(=O)Nc1nccs1)c1ccc(Cl)cc1 (stereo not drawn)	-19	26	-3	2	2	-9
Cc1ccc(NC(=O)C2CCN(c3ncnc4c3nc3n4CCCCC3)CC2)cc1Cl	8	7	-10	1	-1	4
N#Cc1ccc(Nc2nc(NCc3ccccc3)nc3ccsc23)cc1	8	-11	7	11	2	-10
O=C(NCc1ccccc1)c1ccc(CN2CCC(Cc3ccccc3)CC2)cc1	17	8	19	4	27*	-17
COC(=O)C1CC(O)CN1C(=O)Nc1cccc(C(F)(F)F)c1 (stereo not drawn)	29*	-18	-3	0	-1	-2
CCCCSc1nc2ccc(Nc3nc(N4CCOCC4)nc(N4CCOCC4)n3)cc2s1	1	-2	16	-1	0	24*
COc1ccc(-c2nc3c4ccccc4ccn3c2Cc2ccccc2)cc1OC	-11	10	4	3	0	-9
Cc1ccc2occ(/C=N/NC(=O)c3ccc(Cl)cc3)c(=O)c2c1	-5	-5	4	1	0	1
COC(=O)COc1cccc(NC(=O)COc2ccccc2)c1	2	-5	4	1	0	1
CC(=O)c1ccc(N2CCN(C(=O)c3cccs3)CC2)c(F)c1	-7	12	0	6	6	-6
COc1ccc(NS(=O)(=O)c2cccc(C(=O)Nc3ccccc3C(=O)O)c2)cc1	-2	-13	6	-2	-1	8
C=CCC[C@@H](Cc1ccc(F)cc1)C(=O)OC[C@@H](Cc1c[nH]c2ccccc12)NC(=O)[C@@H](CC=C)CC(=O)NCCO	-9	6	6	7	1	-7
Cc1cccc(C)c1N1CCN(C(c2cc3ccccc3o2)c2nnnn2C(C)(C)C)CC1 (stereo not drawn)	4	18	26*	5	2	-4
Cc1ccc(OCCCN2CCC(C(O)(c3ccccc3)c3ccccc3)CC2)cc1	-7	7	62*	25	5	-14
CC1(C)Cc2c(sc(NC(=O)COc3ccc(Cl)cc3)c2C#N)C(C)(C)N1	-15	3	-7	3	4	12
O=[N+]([O-])c1cnc(Sc2ccncn2)s1	3	1	32*	17	5	-7
O=[N+]([O-])c1ccc(N(CC2CO2)S(=O)(=O)c2ccccc2)cc1 (stereo not drawn)	-2	-14	-9	3	1	-1
COc1ccc(C(=O)c2cn[nH]c2-c2cc(C)ccc2O)cc1	-8	-15	0	2	6	-10
C/C(=N\NC(=O)c1cccc(N/N=C(\C)c2ccc([N+](=O)[O-])cc2)c1)c1ccc([N+](=O)[O-])cc1	-2	2	7	1	1	8
Nc1ncnc(Nc2ccc(F)c(Cl)c2)n1	-14	15	0	1	1	12*
CCOC(=O)CC1=Nc2ccccc2NC(=O)C1	-2	1	27*	3	0	-4
CC(=O)c1ccc(NC(=S)NC(C)CCc2ccccc2)cc1 (stereo not drawn)	-1	3	7	16	15*	-11
COc1cc(C(=S)N2CCOCC2)ccc1OC(=O)c1cccc(C)c1	2	-5	13	14	7	-12
COc1ccc(CCNC(=O)COC(=O)CCC(=O)c2cccs2)cc1OC	-10	-4	-2	4	0	7
NC(=O)CC(NC(=O)Cc1cccc2ccccc12)c1ccc(NCc2ccc(F)c(F)c2)c([N+](=O)[O-])c1 (stereo not drawn)	-11	12	-26	2	0	24*

Assay outcomes from PubChem.
